This note sets out measurements from PubChem BioAssay (Tox21).

Assay [1] is described as follows: Nuclear factor erythroid 2-related factor 2/antioxidant responsive element (Nrf2/ARE) small molecule agonists: qHTS cell viability counter screen in human keratinocytes (AID 1919968; active = well fitted curve in the direction sought with a large enough effect in the repeat runs; an effect the other way counts as inactive or inconclusive; note: nearly all actives have a fitted effect of over 55% in size; note: potency is the fitted concentration of half-maximal effect). The method, boiled down: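 Seed 1,500 KeratinoSens cells per well, then incubate 5 h at 37 C/5% CO2. Add compounds in DMSO and incubate 23 h. Add CellTiter-Fluor, wait 1 h and read fluorescence.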
Background: Quantitative high-throughput screening tests each substance at several concentrations.

A short description of assay [2]: Nuclear factor erythroid 2-related factor 2/antioxidant responsive element (Nrf2/ARE) small molecule agonists: luciferase reporter gene qHTS assay in human keratinocytes (AID 1919969). Note: nearly all actives have a fitted effect of over 35% in size. Note: potency is the fitted concentration of half-maximal effect. In general terms: A reporter such as luciferase makes a cellular process visible.
Assay [3] deals with Gonadotropin-releasing hormone receptor (Homo sapiens) (UniProt P30968). Briefly: Human gonadotropin-releasing hormone receptor (GnRHR) small molecule agonists, calcium flux assay in GnRHR-HEK293 cells (AID 1920063). Note: nearly all actives have a fitted effect of over 35% in size. The method, boiled down:
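Cells: HEK293 stably expressing human GnRHR. Steps: overnight (18 h) culture, 1 h calcium dye loading at 37 C, compound addition, kinetic fluorescence read at 480/540 nm. Each compound tested at 15 concentrations in triplicate.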

The target in assay [4] is KiSS-1 receptor (Homo sapiens) (UniProt Q969F8). Nature of the assay: Human kisspeptin (KISS1R) small molecule agonists, calcium flux assay in KISS1R-HEK293 cells (AID 1920064; active = well fitted curve in the direction sought with a large enough effect in the repeat runs; an effect the other way counts as inactive or inconclusive). The method, boiled down:
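Cells plated and incubated 18 h; dye added, 1 h at 37 C; compounds in DMSO pinned in; signal read at 480/540 nm every second for 3 min. Each compound tested at 15 concentrations in triplicate.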

A short description of assay [5]: G protein-coupled receptor (GPCR) small molecule agonists, calcium flux assay: HEK293 wild type cell line counter screen (AID 1920065). In a few lines: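 Counter-screen of the Tox21 10K library for non-specific calcium release: dye-loaded cells received compounds in DMSO and were monitored by kinetic fluorescence (480/540 nm, 3 min). Fifteen concentrations, run in triplicate.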

A short description of assay [6]: p53 small molecule agonists, cell-based qHTS assay with human liver microsomes (AID 1963577).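 Note: p53 response element beta-lactamase reporter cells with liver microsomes plus NADPH.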 In a few lines:
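p53RE-bla cells; 5 h settle, 37 C/5% CO2; cpd + HLM 0.5 mg/mL + NADPH 0.5 mg/mL (final); 16 h 37 C; LiveBLAzer 2 h RT dark; fluorescence readout.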

The nature of assay [7]: p53 small molecule agonists, cell-based qHTS assay with rat liver microsomes (AID 1963578). In a few lines:
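Rat liver microsome activation: microsomes 0.5 mg/mL, NADPH 0.5 mg/mL final; p53RE-bla cells, 16 h 37 C; LiveBLAzer readout, 2 h RT dark.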

Assay [8] is described as follows: p53 small molecule agonists, cell-based qHTS assay with human liver microsomes: qHTS cell viability counter screen (AID 1963579). Note: nearly all actives have a fitted effect of over 45% in size. The method, boiled down:
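Luminescent CellTiter-Glo read-out, 30 min at room temperature, gauged cytotoxicity in p53RE-bla cells exposed 16 h at 37 C to DMSO-dissolved compounds with metabolic activation by human liver microsomes and NADPH, each 0.5 mg/mL final.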

The nature of assay [9]: p53 small molecule agonists, cell-based qHTS assay with rat liver microsomes: qHTS cell viability counter screen (AID 1963580). Note: nearly all actives have a fitted effect of over 45% in size. The method, boiled down: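 Viability is assessed in parallel with the p53 reporter read: HCT-116 p53RE-bla cells receive compounds plus rat microsomes and NADPH (0.5 mg/mL final apiece), incubate 16 h at 37 C, and then CellTiter-Glo luminescence is recorded.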

Assay [10] in a line: p53 small molecule agonists, cell-based qHTS assay: qHTS cell viability counter screen (AID 1963581). Note: nearly all actives have a fitted effect of over 45% in size. The method, boiled down: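 Cells: HCT-116 with p53 response element-driven beta-lactamase. Treatment: 16 h, 37 C, compounds in DMSO. Read: CellTiter-Glo luminescence after 30 min RT.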
The nature of assay [11]: p53 small molecule agonists, cell-based qHTS assay (AID 1963582; active = well fitted activation curve with a large enough effect in the signal ratio in the repeat runs, not every such curve was filed as active; the % refers to the signal ratio). In a few lines: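 Quantitative HTS in p53RE-bla cells: after a 5 h settling period, compounds delivered in DMSO were left on cells for 16 h at 37 C, and reporter induction was measured as fluorescence following 2 h substrate loading.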
Assay [12] can be described thus: cAMP Responsive Elements (CRE) small molecule agonists, cell-based qHTS assay (AID 1963590). The method, boiled down: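 Agonist mode qHTS in CRE-bla HEK 293T cells: compounds dosed from DMSO for 3 h at 37 C/5% CO2, followed by LiveBLAzer B/G FRET substrate for 2 h at room temperature.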
Assay [13] is described as follows: cAMP Responsive Elements (CRE) small molecule antagonists, cell-based qHTS assay (AID 1963591; active = well fitted inhibition curve with a large enough effect in the signal ratio in the repeat runs, not every such curve was filed as active; the % refers to the signal ratio). In a few lines: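 Antagonist mode: test compounds are co-incubated with the adenylyl cyclase activator NKH477 (0.25 uM final) on CRE-bla HEK293T cells for 3 h at 37 °C, followed by LiveBLAzer substrate loading.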
For assay [14], the target named is Beta-2 adrenergic receptor (Homo sapiens) (UniProt P07550). Briefly: Adrenergic beta2 receptor (ADRB2) small molecule antagonists, cell-based qHTS assay (AID 1963592). Note: series mostly up to about 92 µM; nearly all actives have a fitted effect of over 50% in size. In a few lines:
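Cells (CHO, stable ADRB2 overexpression) incubated 18-20hr at 37C; compounds added from DMSO; agonist mix (1nM isoproterenol, 100uM IBMX, 25uM Ro-20-1724) added; 0.5hr RT; d2-cAMP and anti-cAMP-cryptate added; 1hr RT; 665/615 nm read.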

In assay [15] the target is D(2) dopamine receptor (Homo sapiens) (UniProt P14416). Briefly: Dopamine D2 receptor (DRD2) small molecule agonists, cell-based qHTS assay (AID 1963594). Note: nearly all actives have a fitted effect of over 35% in size. The method, boiled down:
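HEK293 cells stably expressing human DRD2, pre-treated with PDE inhibitor Ro20-1724 (0.1 mM final) and compound 10 min at room temperature, then stimulated with NKH477 (200nM […]) for 30 min. cAMP read by HTRF (665/620 nm).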

Assay [16] has the same target. Briefly: Dopamine D2 receptor (DRD2) small molecule antagonists, cell-based qHTS assay (AID 1963595; active = well fitted inhibition curve with a large enough effect in the signal ratio in the repeat runs, with a control signal flat; the % refers to the signal ratio). In a few lines: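 Cells were plated and grown for 24 h at 37 °C. Ro20-1724 (0.1 mM final) went in first, then compound for 10 min. NKH477 (200 nM) with quinpirole (12 nM) followed for 30 min at RT, then HTRF detection reagents for 1 h.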
Assay [17] has as its target 5-hydroxytryptamine receptor 2A (Homo sapiens) (UniProt P28223). Nature of the assay: 5-hydroxytryptamine receptor 2A (HTR2A) small molecule agonists, cell-based qHTS assay (AID 1963587). Note: nearly all actives have a fitted effect of over 30% in size. Note: potency is the fitted concentration of half-maximal effect. The method, boiled down:
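CHO cells stably expressing human HTR2A, plated 18 h, loaded with calcium dye 1 h at 37 C. Agonist mode: compounds added and intracellular calcium fluorescence recorded kinetically for 2 min at 1 sec intervals.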

The target in assay [18] is Muscarinic acetylcholine receptor M1 (Homo sapiens) (UniProt P11229). Nature of the assay: Cholinergic receptor muscarinic 1 (CHRM1) small molecule agonists, cell-based qHTS assay (AID 1963589). Note: nearly all actives have a fitted effect of over 35% in size. In a few lines:
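Agonist-mode qHTS in CHO cells stably carrying human muscarinic M1. Intracellular calcium is tracked by fluorescence every second after compound transfer; each compound runs at 15 concentrations in three independent runs.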

For assay [19], the target named is 5-hydroxytryptamine receptor 2A (Homo sapiens) (UniProt P28223). Briefly: 5-hydroxytryptamine receptor 2A (HTR2A) small molecule antagonists, cell-based qHTS assay (AID 1963586). Note: nearly all actives have a fitted effect of over 45% in size. The method, boiled down: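 Antagonist-mode intracellular calcium assay: DOI (4 nM) added after 5 min compound pre-incubation at room temperature to dye-loaded HTR2A-CHO cells. Fluorescence followed for 3 min, sampled every second.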
5-hydroxytryptamine receptor 2A (Homo sapiens), sequence (P28223 whole entry, looked up): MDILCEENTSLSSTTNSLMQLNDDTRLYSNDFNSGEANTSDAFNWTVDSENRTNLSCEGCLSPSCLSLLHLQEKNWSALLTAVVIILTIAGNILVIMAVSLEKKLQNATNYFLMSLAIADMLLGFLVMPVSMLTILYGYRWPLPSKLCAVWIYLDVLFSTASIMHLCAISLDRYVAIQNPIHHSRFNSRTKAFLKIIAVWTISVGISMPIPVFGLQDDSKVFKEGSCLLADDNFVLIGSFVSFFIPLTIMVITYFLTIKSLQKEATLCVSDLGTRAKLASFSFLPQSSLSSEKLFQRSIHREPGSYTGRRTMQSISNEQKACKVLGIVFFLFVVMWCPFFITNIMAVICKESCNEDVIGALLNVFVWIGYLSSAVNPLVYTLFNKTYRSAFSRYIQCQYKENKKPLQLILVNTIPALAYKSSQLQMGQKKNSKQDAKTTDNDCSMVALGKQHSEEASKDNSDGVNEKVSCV

Assay [20] deals with Muscarinic acetylcholine receptor M1 (Homo sapiens) (UniProt P11229). Briefly: Cholinergic receptor muscarinic 1 (CHRM1) small molecule antagonists, cell-based qHTS assay (AID 1963588). Note: nearly all actives have a fitted effect of over 40% in size. The method, boiled down: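 CHRM1-CHO calcium-flux assay, antagonist mode. Cells were seeded 18 h, dye-loaded 1 h at 37 C and given compound for 5 min at RT, then acetylcholine was added at 50nM. FDSS fluorescence was read 3 min; 15 concentrations, three runs.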
Muscarinic acetylcholine receptor M1 (Homo sapiens), sequence (P11229 whole entry, looked up): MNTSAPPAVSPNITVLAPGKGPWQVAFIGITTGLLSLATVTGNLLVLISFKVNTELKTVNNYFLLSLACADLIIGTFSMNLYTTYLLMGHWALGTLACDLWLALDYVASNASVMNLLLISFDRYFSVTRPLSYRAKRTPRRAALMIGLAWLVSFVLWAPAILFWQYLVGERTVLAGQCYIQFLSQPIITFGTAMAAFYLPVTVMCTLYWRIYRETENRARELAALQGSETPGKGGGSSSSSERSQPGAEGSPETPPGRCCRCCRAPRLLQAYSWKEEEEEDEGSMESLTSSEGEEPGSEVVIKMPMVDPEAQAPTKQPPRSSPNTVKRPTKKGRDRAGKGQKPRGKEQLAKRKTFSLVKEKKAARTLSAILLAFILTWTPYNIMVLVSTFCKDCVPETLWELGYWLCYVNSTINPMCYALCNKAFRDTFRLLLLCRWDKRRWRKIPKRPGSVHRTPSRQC

A number with no mark means an inactive call. Records with an inconclusive call do not appear. Calls of active or inactive are those of the source. Unless noted, calls come from the whole dose curve.
% is set by controls: 0 for no effect and ±100 for the full control effect.

Gonadotropin-releasing hormone receptor (Homo sapiens), sequence (P30968 whole entry, looked up): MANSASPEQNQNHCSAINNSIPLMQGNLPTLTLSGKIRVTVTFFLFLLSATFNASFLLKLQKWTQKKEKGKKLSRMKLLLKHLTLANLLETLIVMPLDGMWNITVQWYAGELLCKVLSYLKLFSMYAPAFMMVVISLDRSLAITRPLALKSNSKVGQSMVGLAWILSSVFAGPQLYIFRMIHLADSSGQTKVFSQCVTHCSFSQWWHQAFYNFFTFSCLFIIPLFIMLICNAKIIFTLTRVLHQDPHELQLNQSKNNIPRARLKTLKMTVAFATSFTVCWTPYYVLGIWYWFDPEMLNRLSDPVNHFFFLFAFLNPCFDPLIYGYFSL
Beta-2 adrenergic receptor (Homo sapiens), sequence (P07550 whole entry, looked up): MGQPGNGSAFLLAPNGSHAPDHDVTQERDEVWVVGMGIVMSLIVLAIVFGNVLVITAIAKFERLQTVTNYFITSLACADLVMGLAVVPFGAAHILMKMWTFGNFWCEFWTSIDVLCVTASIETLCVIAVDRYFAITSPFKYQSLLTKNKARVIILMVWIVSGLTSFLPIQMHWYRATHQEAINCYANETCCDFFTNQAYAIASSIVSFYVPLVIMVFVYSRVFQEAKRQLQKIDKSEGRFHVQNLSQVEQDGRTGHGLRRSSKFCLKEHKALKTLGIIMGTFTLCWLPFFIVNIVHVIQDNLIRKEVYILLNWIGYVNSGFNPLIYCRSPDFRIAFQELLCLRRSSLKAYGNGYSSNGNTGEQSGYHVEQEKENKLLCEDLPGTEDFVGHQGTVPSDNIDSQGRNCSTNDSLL
KiSS-1 receptor (Homo sapiens), sequence (Q969F8 whole entry, looked up): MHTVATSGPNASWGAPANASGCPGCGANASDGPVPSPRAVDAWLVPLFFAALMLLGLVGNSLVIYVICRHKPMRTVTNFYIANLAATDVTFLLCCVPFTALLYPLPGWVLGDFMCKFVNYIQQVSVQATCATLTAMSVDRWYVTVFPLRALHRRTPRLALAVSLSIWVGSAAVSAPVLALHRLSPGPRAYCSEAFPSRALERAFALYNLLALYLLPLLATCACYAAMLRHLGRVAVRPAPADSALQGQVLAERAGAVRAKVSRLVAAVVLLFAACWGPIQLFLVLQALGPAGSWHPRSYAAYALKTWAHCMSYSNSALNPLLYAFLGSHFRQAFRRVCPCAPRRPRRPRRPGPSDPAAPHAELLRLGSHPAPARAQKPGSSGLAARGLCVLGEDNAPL
D(2) dopamine receptor (Homo sapiens), sequence (P14416 whole entry, looked up): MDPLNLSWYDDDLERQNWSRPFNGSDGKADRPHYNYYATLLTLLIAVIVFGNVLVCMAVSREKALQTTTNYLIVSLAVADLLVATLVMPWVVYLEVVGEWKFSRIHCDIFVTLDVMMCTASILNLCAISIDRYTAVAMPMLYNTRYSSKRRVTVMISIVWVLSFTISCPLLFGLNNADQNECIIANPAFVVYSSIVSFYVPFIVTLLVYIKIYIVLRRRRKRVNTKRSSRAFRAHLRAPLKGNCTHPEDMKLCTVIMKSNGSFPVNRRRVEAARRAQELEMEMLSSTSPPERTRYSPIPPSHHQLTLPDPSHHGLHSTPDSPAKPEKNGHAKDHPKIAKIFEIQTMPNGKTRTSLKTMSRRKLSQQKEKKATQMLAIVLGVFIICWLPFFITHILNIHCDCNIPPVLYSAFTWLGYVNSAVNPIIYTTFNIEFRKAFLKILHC

With `COc1ccc(C(=O)N2CCCC2=O)cc1`, the Potency result in assay [1], in assay [2], in assay [3], in [4], in assay [5] and in [6] was “inactive” in each case. For the same compound, the Potency entry in assay [7], in assay [8], in assay [9], in assay [10], in assay [11] and in [12] was “inactive” throughout. The Potency entry in assay [13], in assay [14], in assay [15] and in assay [16] was “inactive” throughout.

For the compound `O=S1(=O)OCCO1`, the Potency result in assay [1], in assay [2], in [3], in assay [4], in assay [5] and in assay [6] was “inactive” in each case. Moreover, the Potency result in assay [7], in [8], in assay [9], in [10], in [11] and in assay [17] was “inactive” each time. Further, the Potency entry in assay [18], in [12], in assay [13] and in assay [16] was “inactive” each time.

Regarding `Oc1cc(Cl)cc(Cl)c1`, the Potency result in assay [1], in assay [2], in assay [3], in assay [4], in [5] and in assay [6] was “inactive” throughout. In addition, the Potency entry in assay [7], in [8], in assay [9], in assay [10], in assay [19] and in [17] was “inactive” in each case. Further, the Potency entry in assay [20], in [18], in assay [13], in [14], in assay [15] and in [16] was “inactive” each time.

With `S=C=Nc1cccc2ccccc12`, the values for the Potency in assay [1] and in assay [2] were 27 µM (active) and 15.2 µM (active), respectively. For the same compound, the Potency entry in assay [3], in assay [4], in assay [5], in assay [6], in assay [7] and in assay [8] was “inactive” in each case. Moreover, the Potency entry in [9], in assay [10], in [11], in assay [12], in assay [14] and in assay [15] was “inactive” throughout. Moreover, the Potency entry in [16] is “inactive”.

As to `Cc1ccc2c(c1)C1CN(C)CCC1N2` (configuration not stated), the activity change, negative = cytotoxicity is -10.1% [at 19 µM] in [1], -1.76% [at 13.5 µM] in assay [8], -8.73% [at 13.5 µM] in assay [9] and 13.5% [at 13.5 µM] in assay [10]. In assay [2], the activity, positive = activation is -3.42% [at 19 µM]. In assay [3], the activity change is 1.2% [at 11.8 µM, stronger effect = higher value]. Further, the activation is -0.319% [at 15.8 µM] in [4]; -0.508% [at 11.8 µM] in assay [5]; 3.07% [at 13.5 µM] in [6]; -0.463% [at 13.6 µM] in assay [7]; 0% [at 13.5 µM] in [11]; -0.313% [at 15.8 µM] in assay [18]. The activation was -1.75% [at 19 µM] in assay [12] and -2.85% [at 19 µM] in assay [15]. In assay [17], the Potency was 0.165 µM (active). Also, the activity change, negative = inhibition was -7.6% [at 18.9 µM] in [13], -2.7% [at 19 µM] in [14] and -2.92% [at 18.9 µM] in assay [16].

On to `CC(N)=S`, for which the Potency entry in [1], in assay [2], in [3], in assay [4], in [5] and in assay [6] was “inactive” in each case. For the same compound, the Potency result in [7], in [8], in [9], in assay [10], in assay [11] and in assay [12] was “inactive” each time. The Potency entry in [13], in [14] and in assay [16] was “inactive” throughout.

Regarding `O=C(N/N=C/c1ccc([N+](=O)[O-])o1)c1cc([N+](=O)[O-])cc([N+](=O)[O-])c1O`, the Potency entry in assay [1], in assay [3], in [4], in [5], in [6] and in [7] was “inactive” each time. Also, the Potency result in assay [8], in [9], in assay [10], in [11], in assay [13] and in [14] was “inactive” each time. For the same compound, the Potency result in assay [15] and in [16] was “inactive” throughout. In [2], the Potency was 29.8 µM (active).

Turning to `CC(O)C#N` (configuration not stated), the Potency result in assay [1], in [3], in [4], in assay [5], in assay [6] and in assay [7] was “inactive” each time. Moreover, the Potency result in [8], in assay [9], in [10], in assay [19], in [17] and in assay [20] was “inactive” in each case. Further, the Potency result in [18], in assay [12], in [13], in [14], in assay [15] and in assay [16] was “inactive” throughout. The Potency in [2] is 61.1 µM (active).
